Experimental data published in PubChem BioAssay (Tox21).
Results filed as inconclusive are left out. The source made the active and inactive calls. Unless noted, calls follow the shape of the full dose curve.

Experiments:
[1] = Nuclear factor erythroid 2-related factor 2/antioxidant responsive element (Nrf2/ARE) small molecule agonists: qHTS cell viability counter screen in human keratinocytes (AID 1919968; active = well fitted curve in the direction sought with a large enough effect in the repeat runs; an effect the other way counts as inactive or inconclusive; also: nearly all actives have a fitted effect of over 55% in size)
Summary of the method: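 Cytotoxicity was multiplexed with the Nrf2/ARE luciferase assay in the same wells. Stably transfected HaCaT keratinocytes were treated with test compounds for 23 h at 37 C. Cell viability was then measured by CellTiter-Fluor fluorescence.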

[2] = target: Gonadotropin-releasing hormone receptor (Homo sapiens) (UniProt P30968); experiment: Human gonadotropin-releasing hormone receptor (GnRHR) small molecule agonists, calcium flux assay in GnRHR-HEK293 cells (AID 1920063); also: nearly all actives have a fitted effect of over 35% in size
Summary of the method: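 Agonist activity was measured as intracellular calcium flux in HEK293 cells engineered to stably express human GnRHR. After dye loading for 1 hour at 37 C, compounds in DMSO were added and fluorescence was followed for 3 minutes.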

[3] = target: KiSS-1 receptor (Homo sapiens) (UniProt Q969F8); experiment: Human kisspeptin (KISS1R) small molecule agonists, calcium flux assay in KISS1R-HEK293 cells (AID 1920064; active = well fitted curve in the direction sought with a large enough effect in the repeat runs; an effect the other way counts as inactive or inconclusive)
Summary of the method: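 Agonist activity is monitored as intracellular calcium rise in engineered HEK293 cells carrying human KISS1R. Cells are dye-loaded for 1 h at 37 C before compound addition, and fluorescence is recorded for 3 min.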

[4] = p53 small molecule agonists, cell-based qHTS assay with human liver microsomes: qHTS cell viability counter screen (AID 1963579); also: nearly all actives have a fitted effect of over 45% in size
Summary of the method: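 Metabolically activated exposure: compounds, human liver microsomes and NADPH (0.5 mg/mL final apiece) were added to p53RE-bla cells seeded 5 h earlier, left 16 h at 37 C, and then assessed for viability by CellTiter-Glo luminescence.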

[5] = p53 small molecule agonists, cell-based qHTS assay: qHTS cell viability counter screen (AID 1963581); also: nearly all actives have a fitted effect of over 45% in size
Summary of the method: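 Viability was counter-screened in parallel with the p53 agonist reporter by measuring intracellular ATP luminescence in the same HCT-116 p53RE-bla wells after 16 h compound treatment at 37 C.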

[6] = target: 5-hydroxytryptamine receptor 2A (Homo sapiens) (UniProt P28223); experiment: 5-hydroxytryptamine receptor 2A (HTR2A) small molecule antagonists, cell-based qHTS assay (AID 1963586); also: nearly all actives have a fitted effect of over 45% in size
Summary of the method: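 CHO cells stably expressing human HTR2A were plated for 18 h at 37 C, then loaded with calcium dye for 1 h. Compounds were preincubated 5 min at room temperature before DOI (4 nM solution) was added. Kinetic fluorescence was read for 3 min.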

[7] = target: 5-hydroxytryptamine receptor 2A (Homo sapiens) (UniProt P28223); experiment: 5-hydroxytryptamine receptor 2A (HTR2A) small molecule agonists, cell-based qHTS assay (AID 1963587); also: nearly all actives have a fitted effect of over 30% in size
Summary of the method: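 Kinetic calcium-flux fluorescence (2 min, 1 sec intervals) after compound addition in agonist mode. HTR2A-CHO cells were cultured 18 h, then dye-loaded 1 h at 37 C.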

[8] = target: Muscarinic acetylcholine receptor M1 (Homo sapiens) (UniProt P11229); experiment: Cholinergic receptor muscarinic 1 (CHRM1) small molecule antagonists, cell-based qHTS assay (AID 1963588); also: nearly all actives have a fitted effect of over 40% in size
Summary of the method: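 Compounds were tested at 15 concentrations in three independent runs. Dye-loaded CHRM1-CHO cells were exposed 5 min at room temperature before stimulation by acetylcholine added at 50nM. Intracellular calcium was read kinetically on FDSS for 3 min.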

[9] = target: Muscarinic acetylcholine receptor M1 (Homo sapiens) (UniProt P11229); experiment: Cholinergic receptor muscarinic 1 (CHRM1) small molecule agonists, cell-based qHTS assay (AID 1963589); also: nearly all actives have a fitted effect of over 35% in size
Summary of the method: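 Cells were plated and incubated 18 h at 37 C/5% CO2, loaded with calcium dye for 1 h at 37 C, then treated with compounds in DMSO. Fluorescence was recorded kinetically at 1 sec intervals.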

[10] = cAMP Responsive Elements (CRE) small molecule agonists, cell-based qHTS assay (AID 1963590)
Summary of the method: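 Cells carrying a CRE-driven beta-lactamase reporter (HEK 293T) are seeded, incubated overnight (18 h), and treated with test compounds for 3 h at 37 C; reporter activity is then detected with a FRET substrate after 2 h at room temperature.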

[11] = cAMP Responsive Elements (CRE) small molecule antagonists, cell-based qHTS assay (AID 1963591; active = well fitted inhibition curve with a large enough effect in the signal ratio in the repeat runs, not every such curve was filed as active; the % refers to the signal ratio; also: potency is read from the fitted curve at half-maximal effect)
Summary of the method: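 Cells (CRE-bla HEK 293T, DMEM with 10% dialyzed FBS and 25 mM HEPES) are seeded and incubated 18 h. Compounds are added with NKH477 agonist at 0.25 uM final for 3 h, then FRET substrate for 2 h.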

[12] = target: Beta-2 adrenergic receptor (Homo sapiens) (UniProt P07550); experiment: Adrenergic beta2 receptor (ADRB2) small molecule antagonists, cell-based qHTS assay (AID 1963592); also: series mostly up to about 92 µM; nearly all actives have a fitted effect of over 50% in size
Summary of the method: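 Assay format: CHO-ADRB2 cells, 18-20hr seeding at 37C/5% CO2, then compound plus 1nM isoproterenol agonist mix for 0.5hr RT. Homogeneous time-resolved fluorescence cAMP detection after 1hr, expressed as 665/615 nm ratio.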

[13] = target: Beta-2 adrenergic receptor (Homo sapiens) (UniProt P07550); experiment: Adrenergic beta2 receptor (ADRB2) small molecule agonists, cell-based qHTS assay (AID 1963593);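 also: CHO cells stably overexpressing human ADRB2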
Summary of the method: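 CHO cells stably over-expressing ADRB2 were plated overnight at 37C, then dosed with compounds plus a stimulation mix containing 100uM IBMX and 25uM Ro-20-1724 for 0.5hr at room temperature. cAMP was measured by HTRF competition, 1hr.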

[14] = target: D(2) dopamine receptor (Homo sapiens) (UniProt P14416); experiment: Dopamine D2 receptor (DRD2) small molecule agonists, cell-based qHTS assay (AID 1963594); also: nearly all actives have a fitted effect of over 35% in size
Summary of the method: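 cAMP accumulation in DRD2-HEK293 cells measured by HTRF after 1 h detection; compounds added 10 min before NKH477 (200nM […]) forskolin-analogue stimulation, 30 min at room temperature, with Ro20-1724 present at 0.1 mM final.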

[15] = target: D(2) dopamine receptor (Homo sapiens) (UniProt P14416); experiment: Dopamine D2 receptor (DRD2) small molecule antagonists, cell-based qHTS assay (AID 1963595; active = well fitted inhibition curve with a large enough effect in the signal ratio in the repeat runs, with a control signal flat; the % refers to the signal ratio)
Summary of the method: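 Antagonist mode in DRD2-HEK293 cells: after compound addition with 0.1 mM Ro20-1724, cells received quinpirole (12 nM) and NKH477 (200 nM) for 30 min at room temperature; HTRF cAMP read after 1 h detection.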

[16] = G protein-coupled receptor (GPCR) small molecule agonists, calcium flux assay: HEK293 wild type cell line counter screen (AID 1920065)
Summary of the method: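 Seed cells, incubate 18 h (37 C, 5% CO2); add calcium dye, 1 h at 37 C; pin-transfer compounds, ATP control or DMSO; read fluorescence 480/540 nm each second for 3 min.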

[17] = p53 small molecule agonists, cell-based qHTS assay with rat liver microsomes: qHTS cell viability counter screen (AID 1963580); also: nearly all actives have a fitted effect of over 45% in size
Summary of the method: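 Rat liver microsome (0.5 mg/mL final) and NADPH (0.5 mg/mL final) co-incubation with compounds for 16 h at 37 C on HCT-116 p53RE-bla cells; cytotoxicity taken from intracellular ATP luminescence.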

[18] = p53 small molecule agonists, cell-based qHTS assay (AID 1963582; active = well fitted activation curve with a large enough effect in the signal ratio in the repeat runs, not every such curve was filed as active; the % refers to the signal ratio)
Summary of the method: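 Cells carrying a p53-responsive bla reporter are treated with test compounds for 16 h at 37 C; beta-lactamase activity is then detected with LiveBLAzer B/G FRET substrate after 2 h at room temperature.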

[19] = p53 small molecule agonists, cell-based qHTS assay with human liver microsomes (AID 1963577);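 also: p53 response element beta-lactamase reporter cells with liver microsomes plus NADPH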
Summary of the method: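 In this qHTS, p53 response-element beta-lactamase cells receive test compound together with a microsome/NADPH activating system (0.5 mg/mL final each) and are incubated 16 h at 37 C before LiveBLAzer fluorescence detection.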

[20] = p53 small molecule agonists, cell-based qHTS assay with rat liver microsomes (AID 1963578)
Summary of the method: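 Agonist mode in p53RE-bla reporter cells, with compounds co-incubated 16 h at 37 C alongside 0.5 mg/mL rat liver microsomes and 0.5 mg/mL NADPH (final), followed by a 2 h LiveBLAzer detection step.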

Measured: Potency

Beta-2 adrenergic receptor (Homo sapiens), sequence (P07550 whole entry, looked up): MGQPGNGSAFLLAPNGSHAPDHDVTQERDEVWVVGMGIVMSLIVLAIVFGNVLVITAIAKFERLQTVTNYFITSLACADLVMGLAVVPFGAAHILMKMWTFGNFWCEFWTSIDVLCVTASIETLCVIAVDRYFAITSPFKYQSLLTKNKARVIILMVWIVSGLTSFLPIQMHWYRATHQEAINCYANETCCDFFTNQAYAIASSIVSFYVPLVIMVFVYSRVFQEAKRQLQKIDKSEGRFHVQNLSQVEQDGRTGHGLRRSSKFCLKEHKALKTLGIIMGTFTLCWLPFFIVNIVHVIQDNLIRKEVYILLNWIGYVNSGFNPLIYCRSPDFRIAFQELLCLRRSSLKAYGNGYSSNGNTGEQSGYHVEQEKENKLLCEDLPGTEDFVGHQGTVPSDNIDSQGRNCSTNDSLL
KiSS-1 receptor (Homo sapiens), sequence (Q969F8 whole entry, looked up): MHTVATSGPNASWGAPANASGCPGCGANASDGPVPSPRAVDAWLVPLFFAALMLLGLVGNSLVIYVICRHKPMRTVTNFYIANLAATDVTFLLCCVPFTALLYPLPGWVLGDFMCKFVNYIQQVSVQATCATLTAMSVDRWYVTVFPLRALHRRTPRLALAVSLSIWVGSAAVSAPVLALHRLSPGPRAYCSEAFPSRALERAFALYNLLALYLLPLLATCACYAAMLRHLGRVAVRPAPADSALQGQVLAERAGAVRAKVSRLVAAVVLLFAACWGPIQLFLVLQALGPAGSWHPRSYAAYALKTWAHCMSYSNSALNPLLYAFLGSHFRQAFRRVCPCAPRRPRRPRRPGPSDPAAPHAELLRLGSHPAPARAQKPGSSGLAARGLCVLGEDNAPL
5-hydroxytryptamine receptor 2A (Homo sapiens), sequence (P28223 whole entry, looked up): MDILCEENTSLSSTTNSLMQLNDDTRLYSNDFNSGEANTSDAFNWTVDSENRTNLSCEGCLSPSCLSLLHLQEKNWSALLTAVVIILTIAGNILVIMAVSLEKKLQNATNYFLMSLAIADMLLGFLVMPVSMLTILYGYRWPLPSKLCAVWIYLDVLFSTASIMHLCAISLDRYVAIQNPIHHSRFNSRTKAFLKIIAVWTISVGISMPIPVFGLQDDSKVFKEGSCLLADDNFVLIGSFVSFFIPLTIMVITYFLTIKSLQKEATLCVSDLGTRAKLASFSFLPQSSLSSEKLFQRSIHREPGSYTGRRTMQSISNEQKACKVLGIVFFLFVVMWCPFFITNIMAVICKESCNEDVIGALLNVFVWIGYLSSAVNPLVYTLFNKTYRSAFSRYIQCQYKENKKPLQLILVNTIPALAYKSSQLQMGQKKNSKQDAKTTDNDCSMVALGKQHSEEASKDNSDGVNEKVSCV
D(2) dopamine receptor (Homo sapiens), sequence (P14416 whole entry, looked up): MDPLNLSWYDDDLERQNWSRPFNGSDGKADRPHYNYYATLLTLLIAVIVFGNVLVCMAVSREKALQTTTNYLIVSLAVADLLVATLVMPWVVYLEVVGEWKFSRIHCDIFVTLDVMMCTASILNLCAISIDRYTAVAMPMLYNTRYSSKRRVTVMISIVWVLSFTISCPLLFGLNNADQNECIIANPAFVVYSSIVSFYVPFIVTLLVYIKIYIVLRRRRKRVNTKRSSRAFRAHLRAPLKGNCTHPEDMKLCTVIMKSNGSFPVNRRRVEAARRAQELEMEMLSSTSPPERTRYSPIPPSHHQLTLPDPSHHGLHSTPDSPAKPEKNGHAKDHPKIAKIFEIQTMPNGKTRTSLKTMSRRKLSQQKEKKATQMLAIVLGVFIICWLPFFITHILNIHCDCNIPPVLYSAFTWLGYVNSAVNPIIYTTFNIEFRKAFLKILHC
Gonadotropin-releasing hormone receptor (Homo sapiens), sequence (P30968 whole entry, looked up): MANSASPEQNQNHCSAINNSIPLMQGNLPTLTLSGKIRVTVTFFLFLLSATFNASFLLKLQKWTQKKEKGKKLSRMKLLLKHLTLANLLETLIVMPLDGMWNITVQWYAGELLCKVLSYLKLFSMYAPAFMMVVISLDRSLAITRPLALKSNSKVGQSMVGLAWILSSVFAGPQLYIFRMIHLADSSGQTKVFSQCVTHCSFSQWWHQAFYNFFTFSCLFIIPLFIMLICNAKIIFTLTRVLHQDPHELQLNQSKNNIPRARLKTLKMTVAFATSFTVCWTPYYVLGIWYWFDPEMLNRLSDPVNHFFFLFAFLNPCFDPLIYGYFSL
Muscarinic acetylcholine receptor M1 (Homo sapiens), sequence (P11229 whole entry, looked up): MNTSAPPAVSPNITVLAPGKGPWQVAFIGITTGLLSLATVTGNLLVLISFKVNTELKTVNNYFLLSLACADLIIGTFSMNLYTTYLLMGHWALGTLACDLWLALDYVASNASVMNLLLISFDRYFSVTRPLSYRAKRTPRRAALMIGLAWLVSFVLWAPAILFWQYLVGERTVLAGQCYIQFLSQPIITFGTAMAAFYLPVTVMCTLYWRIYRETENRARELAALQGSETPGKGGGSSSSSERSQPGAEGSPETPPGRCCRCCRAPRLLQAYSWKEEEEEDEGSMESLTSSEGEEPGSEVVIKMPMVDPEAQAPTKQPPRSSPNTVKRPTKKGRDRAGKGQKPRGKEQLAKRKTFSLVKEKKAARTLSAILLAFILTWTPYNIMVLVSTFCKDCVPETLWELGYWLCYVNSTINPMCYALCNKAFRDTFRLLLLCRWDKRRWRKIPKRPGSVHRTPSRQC

O=C1NC(=O)C(=O)C(=O)N1
inactive: [1] | [2] | [3] | [4] | [5] | [6] | [7] | [8] | [9] | [10] | [11] | [12] | [13] | [14] | [15]

O=[N+]([O-])[O-].[Tl+]
inactive: [1] | [2] | [3] | [16] | [4] | [17] | [5] | [6] | [8] | [9] | [10] | [11] | [12]

CNC(=O)O/N=C(\C)SC
inactive: [1] | [2] | [3] | [16] | [4] | [17] | [18] | [6] | [7] | [8] | [9] | [10] | [11] | [12] | [14] | [15]

CCOCCOC(C)=O
inactive: [1] | [2] | [3] | [16] | [18] | [7] | [9] | [10] | [14]
active: [11] 12.8 µM

BrCC(Br)C1CCC(Br)C(Br)C1 (centres undefined)
inactive: [1] | [2] | [3] | [19] | [20] | [4] | [5] | [18] | [6] | [7] | [8] | [10] | [11] | [13] | [14] | [15]

CC(C)C(Br)C(=O)NC(N)=O (centres undefined)
inactive: [1] | [2] | [3] | [16] | [4] | [17] | [5] | [10] | [11] | [12] | [14]

CCNC(=O)NC(=O)/C(C#N)=N/OC
inactive: [1] | [2] | [3] | [16] | [17] | [5] | [6] | [7] | [8] | [9] | [12] | [14] | [15]

C[C@H]1[C@H](c2ccc(Cl)cc2)SC(=O)N1C(=O)NC1CCCCC1
inactive: [1] | [2] | [3] | [20] | [4] | [17] | [5] | [6] | [7] | [8] | [9] | [11] | [12] | [13] | [14] | [15]

O=[N+]([O-])c1cccc(CCl)c1
inactive: [1] | [2] | [3] | [16] | [4] | [5] | [6] | [7] | [8] | [9] | [10] | [11] | [14] | [15]
